This is an account of results in PubChem BioAssay (Tox21).

Test [1] is described as follows: qHTS assay to identify small molecule agonists of the peroxisome proliferator-activated receptor delta (PPARd) signaling pathway - cell viability counter screen (AID 743211). Also: nearly all actives have a fitted effect of over 55% in size. Also: potency is read from the fitted curve at half-maximal effect. A digest of the protocol:
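Tox21 library compounds, delivered in DMSO, were incubated 17 h with PPARd-bla HEK293H cells; cytotoxicity was taken from CellTiter-Glo luminescence read 30 min after reagent addition.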
(In general: Quantitative high-throughput screening tests each substance at several concentrations.)

The target in test [2] is Peroxisome proliferator-activated receptor delta (Homo sapiens) (UniProt Q03181). Description: qHTS assay to identify small molecule agonists of the peroxisome proliferator-activated receptor delta (PPARd) signaling pathway (AID 743212; calls by dose curve;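 also: HEK293H cells with PPARd UAS beta-lactamase reporter GeneBLAzer system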; also: potency is read from the fitted curve at half-maximal effect). An outline of the steps:
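Beta-lactamase reporter read by fluorescence (LiveBLAzer B/G FRET, 2 h, room temperature). Test agents, in DMSO, incubated at 37 C with PPARd-bla HEK293H cells.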

A short description of test [3]: qHTS assay to identify small molecule antagonists of the peroxisome proliferator-activated receptor delta (PPARd) signaling pathway - cell viability counter screen (AID 743213). Also: nearly all actives have a fitted effect of over 50% in size. Also: potency is read from the fitted curve at half-maximal effect. An outline of the steps: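 Viability counter-screen, qHTS format: PPARd-bla HEK293H, L165041 300 nM final, 17 h compound exposure at 37 C, CellTiter-Glo luminescence after 30 min RT.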
Test [4] is described as follows: qHTS assay to identify small molecule agonists of the farnesoid-X-receptor (FXR) signaling pathway - cell viability counter screen (AID 743218). Also: nearly all actives have a fitted effect of over 45% in size. Also: potency is read from the fitted curve at half-maximal effect. An outline of the steps:
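Viability of FXR-bla HEK 293T cells is measured by ATP-based CellTiter-Glo luminescence following 16 h compound treatment at 37 C and a prior 2 h room-temperature beta-lactamase substrate step.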

Test [5] is described as follows: qHTS assay to identify small molecule antagonists of the farnesoid-X-receptor (FXR) signaling pathway - cell viability counter screen (AID 743221; active = well fitted cell-killing curve with a large enough effect in the repeat runs, not every such curve was filed as active; also: nearly all actives have a fitted effect of over 50% in size; also: potency is read from the fitted curve at half-maximal effect). A digest of the protocol:
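Cytotoxicity is taken from ATP luminescence (CellTiter-Glo, 30 min, room temperature) in FXR-bla HEK 293T cells previously incubated 16 h at 37 C with compound and chenodeoxycholic acid at 50 uM final.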

Test [6] can be described thus: qHTS assay to identify small molecule agonists of the vitamin D receptor (VDR) signaling pathway - cell viability counter screen (AID 743224). Also: nearly all actives have a fitted effect of over 50% in size. Also: potency is read from the fitted curve at half-maximal effect. A digest of the protocol: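 Compounds were pin-transferred onto VDR-bla cells plated 4 h earlier; following 16 h incubation at 37C, cell viability was quantified by CellTiter-Glo luminescence after 30 min at room temperature.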

Test [7] can be described thus: qHTS assay to identify small molecule antagonists of the vitamin D receptor (VDR) signaling pathway - cell viability counter screen (AID 743225). Also: nearly all actives have a fitted effect of over 50% in size. Also: potency is read from the fitted curve at half-maximal effect. An outline of the steps: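 Same-well multiplex: following 16 h treatment of HEK 293T cells carrying a UAS-driven beta-lactamase reporter with compound and agonist (3 nM final), and a 2 h FRET substrate step, CellTiter-Glo was added and luminescence read after 30 min.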

A short description of test [8]: qHTS assay to identify small molecule agonists of the NFkB signaling pathway - cell viability counter screen (AID 1159515; calls by dose curve; also: nearly all actives have a fitted effect of over 55% in size; also: potency is read from the fitted curve at half-maximal effect). A digest of the protocol: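 Parallel cytotoxicity counter screen in ME-180 cells carrying an NFkB-response-element beta-lactamase reporter, 2,000 cells/well. Compound exposure lasted 5 hr at 37 C, 5% CO2. Cell viability was quantified by CellTiter-Glo luminescence.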

A short description of test [9]: qHTS assay to identify small molecule agonists of the endoplasmic reticulum stress response signaling pathway - cell viability counter screen (AID 1159517; calls by dose curve; also: nearly all actives have a fitted effect of over 50% in size; also: potency is read from the fitted curve at half-maximal effect). An outline of the steps:
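Cytotoxicity of test compounds toward ESRE-bla HeLa cells was assessed after 5 hr exposure. The luminescent CellTiter-Glo signal was measured 30 min after reagent addition.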

The nature of test [10]: qHTS assay to identify small molecule antagonists of the retinoid-related orphan receptor gamma (ROR-gamma) signaling pathway - cell viability counter screen (AID 1159520). Also: nearly all actives have a fitted effect of over 50% in size. Also: potency is read from the fitted curve at half-maximal effect. An outline of the steps: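 Tet-on ROR gamma CHO cells (1,000/well) were plated 4 hr, given compounds in DMSO for 2 hr at 37 C, then induced with 1 uM final doxycycline for 16 hr. Viability was read as ATP by CellTiter-Glo luminescence after 30 min.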

Test [11] has as its target Nuclear receptor ROR-gamma (Homo sapiens) (UniProt P51449). Description: qHTS assay to identify small molecule antagonists of the retinoid-related orphan receptor gamma (ROR-gamma) signaling pathway (AID 1159521; also: nearly all actives have a fitted effect of over 50% in size; also: potency is read from the fitted curve at half-maximal effect). A digest of the protocol: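 Inducible-expression reporter assay: doxycycline (1 uM final) switched on RORγ in CHO cells bearing a ROR response element-luciferase construct, with test compounds present from 2 h beforehand. Decreased luminescence after 16 h defined antagonist activity.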

Test [12] concerns the target Peroxisome proliferator-activated receptor delta (Homo sapiens) (UniProt Q03181). Description: qHTS assay to identify small molecule antagonists of the peroxisome proliferator-activated receptor delta (PPARd) signaling pathway (AID 743215; active = well fitted inhibition curve with a large enough effect in the signal ratio in the repeat runs, not every such curve was filed as active; the % refers to the signal ratio;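 also: cells stimulated with agonist L165041 at 300 nM final during compound exposure; series mostly up to about 62 µM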). A digest of the protocol: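 Plated HEK293H PPARd-bla cells rested 5 h at 37 C and 5% CO2. Compound, then agonist L165041 at 300 nM final, was added; 17 h at 37 C followed. Substrate loading, 2 h room temperature, fluorescence measured.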

Test [13] is described as follows: qHTS assay to identify small molecule agonists of the endoplasmic reticulum stress response signaling pathway (AID 1159516; active = well fitted activation curve with a large enough effect in the signal ratio in the repeat runs, not every such curve was filed as active; the % refers to the signal ratio). An outline of the steps:
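Using a HeLa line with an ESRE-driven beta-lactamase gene, agonist activity was measured by FRET substrate fluorescence (460 and 530 nm emission) after cells were treated with compounds for 5 hr at 37 C and 5% CO2.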

The nature of test [14]: qHTS assay to identify small molecule agonists of the AP-1 signaling pathway - cell viability counter screen (AID 1159525; calls by dose curve; also: nearly all actives have a fitted effect of over 55% in size; also: potency is read from the fitted curve at half-maximal effect). A digest of the protocol:
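Each titration point was normalised to DMSO and tetra n-octyl ammonium bromide controls. The read was Cell Titer Glo luminescence after 30 min at RT, following 5 h compound exposure of ME-180 AP-1-bla cells at 37 °C.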

A short description of test [15]: qHTS assay to identify small molecule agonists of the AP-1 signaling pathway (AID 1159526; calls by dose curve).
In test [16] the target is Retinoic acid receptor RXR-alpha (Homo sapiens) (UniProt P19793). Description: qHTS assay to identify small molecule agonists of the RXR signaling pathway (AID 1159527; calls by dose curve; also: nearly all actives have a fitted effect of over 35% in size). A digest of the protocol:
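Compounds in DMSO were added to RXR-alpha-UAS-bla HEK 293T cells kept in 2% charcoal-stripped serum, and incubated 16 hr at 37 C with 5% CO2. Reporter signal came from a 2 hr B/G FRET substrate step.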

Test [17] concerns the target Vitamin D3 receptor (Homo sapiens) (UniProt P11473). The test is described as follows: qHTS assay to identify small molecule antagonists of the vitamin D receptor (VDR) signaling pathway (AID 743223; active = well fitted inhibition curve with a large enough effect in the signal ratio in the repeat runs, not every such curve was filed as active; the % refers to the signal ratio). An outline of the steps:
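Quantitative HTS in VDR-bla reporter cells stimulated with 1alpha,25-dihydroxyvitamin D3, 3 nM final. Compound exposure 16 h, 37C, 5% CO2. Read-out: beta-lactamase FRET substrate fluorescence, 2 h RT.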

The target in test [18] is Bile acid receptor (Homo sapiens) (UniProt Q96RI1). Description: qHTS assay to identify small molecule antagonists of the farnesoid-X-receptor (FXR) signaling pathway (AID 743217; active = well fitted inhibition curve with a large enough effect in the signal ratio in the repeat runs, not every such curve was filed as active; the % refers to the signal ratio). A digest of the protocol: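 Screen of the Tox21 10K library in quantitative HTS format using FXR-UAS-bla HEK 293T reporter cells. Agonist chenodeoxycholic acid, 50 uM final, added with compounds; 16 h incubation at 37 °C; beta-lactamase FRET fluorescence measured.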

The target of test [19] is Vitamin D3 receptor (Homo sapiens) (UniProt P11473). The test is described as follows: qHTS assay to identify small molecule agonists of the vitamin D receptor (VDR) signaling pathway (AID 743222; calls by dose curve). A digest of the protocol:
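Fluorescence from cleaved LiveBLAzer B/G FRET substrate served as readout. VDR-bla cells had been treated 16 h at 37C with test compounds in DMSO, following a 4 h settling period, and substrate was loaded for 2 h at RT.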

Each structure is given as a SMILES string. Where “and” joins values, the source holds several entries; their conditions need not be identical. Equal values may be shown once. Records with an inconclusive call do not appear. Where a structure was tested more than once in an assay, its records may differ in their call. Calls of active or inactive are those of the source. Unless noted, calls follow the shape of the dose curve; as a rule, active = well fitted curve in the direction sought with a large enough effect in the repeat runs; inconclusive = weak or mixed curves; inactive = no such curve, though single readings can be large; an effect the other way counts as inactive or inconclusive.

Chain of Peroxisome proliferator-activated receptor delta (Homo sapiens) (Q03181 whole entry, looked up): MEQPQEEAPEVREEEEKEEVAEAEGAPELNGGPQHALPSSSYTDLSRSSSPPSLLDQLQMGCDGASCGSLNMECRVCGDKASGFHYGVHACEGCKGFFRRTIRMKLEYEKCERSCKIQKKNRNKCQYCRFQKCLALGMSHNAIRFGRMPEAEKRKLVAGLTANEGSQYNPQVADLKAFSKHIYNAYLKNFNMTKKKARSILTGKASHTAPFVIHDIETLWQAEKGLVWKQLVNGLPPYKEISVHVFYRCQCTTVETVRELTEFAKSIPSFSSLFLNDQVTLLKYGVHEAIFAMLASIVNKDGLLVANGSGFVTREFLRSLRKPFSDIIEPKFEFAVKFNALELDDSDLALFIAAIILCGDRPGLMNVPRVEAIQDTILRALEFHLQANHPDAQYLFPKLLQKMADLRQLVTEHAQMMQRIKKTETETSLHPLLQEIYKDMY
Chain of Vitamin D3 receptor (Homo sapiens) (P11473 whole entry, looked up): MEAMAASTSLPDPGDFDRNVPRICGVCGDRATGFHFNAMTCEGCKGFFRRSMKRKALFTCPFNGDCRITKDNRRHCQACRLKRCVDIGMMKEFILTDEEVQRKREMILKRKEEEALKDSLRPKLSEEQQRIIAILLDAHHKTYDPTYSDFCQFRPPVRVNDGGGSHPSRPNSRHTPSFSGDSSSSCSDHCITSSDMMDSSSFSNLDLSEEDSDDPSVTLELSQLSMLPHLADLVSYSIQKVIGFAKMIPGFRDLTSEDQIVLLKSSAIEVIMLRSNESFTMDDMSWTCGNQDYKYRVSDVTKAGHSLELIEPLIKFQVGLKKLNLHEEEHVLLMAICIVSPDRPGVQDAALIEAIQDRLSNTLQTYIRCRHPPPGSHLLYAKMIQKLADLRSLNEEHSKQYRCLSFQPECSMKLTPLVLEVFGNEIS
Chain of Retinoic acid receptor RXR-alpha (Homo sapiens) (P19793 whole entry, looked up): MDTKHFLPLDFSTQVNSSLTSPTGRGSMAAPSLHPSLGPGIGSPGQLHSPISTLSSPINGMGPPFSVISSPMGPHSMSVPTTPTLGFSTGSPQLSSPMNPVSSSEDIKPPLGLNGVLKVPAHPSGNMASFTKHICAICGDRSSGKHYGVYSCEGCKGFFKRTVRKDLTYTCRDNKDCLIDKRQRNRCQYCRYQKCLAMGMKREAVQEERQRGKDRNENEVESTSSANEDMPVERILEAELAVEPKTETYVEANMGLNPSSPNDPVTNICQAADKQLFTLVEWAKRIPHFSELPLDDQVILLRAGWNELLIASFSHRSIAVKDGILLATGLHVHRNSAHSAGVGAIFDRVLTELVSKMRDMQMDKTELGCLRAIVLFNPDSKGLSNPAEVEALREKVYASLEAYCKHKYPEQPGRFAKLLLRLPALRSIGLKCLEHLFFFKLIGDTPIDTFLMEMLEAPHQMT
Chain of Bile acid receptor (Homo sapiens) (Q96RI1 whole entry, looked up): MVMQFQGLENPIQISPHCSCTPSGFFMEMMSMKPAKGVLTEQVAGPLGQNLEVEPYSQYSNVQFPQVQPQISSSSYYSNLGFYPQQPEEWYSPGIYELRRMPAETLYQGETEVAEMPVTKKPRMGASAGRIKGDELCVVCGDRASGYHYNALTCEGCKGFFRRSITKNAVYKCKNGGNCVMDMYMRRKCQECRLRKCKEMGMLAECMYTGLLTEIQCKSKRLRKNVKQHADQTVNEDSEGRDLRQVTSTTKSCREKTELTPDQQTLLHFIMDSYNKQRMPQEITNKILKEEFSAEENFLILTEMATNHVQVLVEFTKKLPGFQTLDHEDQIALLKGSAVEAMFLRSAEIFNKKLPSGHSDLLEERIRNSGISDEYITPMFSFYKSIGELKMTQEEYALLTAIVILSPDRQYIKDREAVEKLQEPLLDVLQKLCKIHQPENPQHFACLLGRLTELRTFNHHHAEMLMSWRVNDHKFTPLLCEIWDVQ

`Cc1ccc([N+](=O)[O-])[c]2c1[O][Hg]2`: the Potency in test [1] was 1.88 µM (active); in test [2] it was 29.8 µM (active); in test [3], 5.96 µM (active); in [4], 2.37 µM (active); in [5] it was 1.19 µM (active); in test [6], 3.76 µM (active). In addition, the Potency is 3.01 µM (active) in [7]; 6.01 µM (active) in test [8]; 23.9 µM (active) in test [9]; 1.19 µM (active) in test [10]; 376 nM (active) in [11].

As to `Clc1ccc(C2(Cn3cncn3)OCCO2)c(Cl)c1`, the Potency result in test [1], in test [2], in [3], in test [12], in test [5] and in test [6] was “inactive” in each case. The Potency result in test [7], in [13], in test [9], in [10], in [11] and in test [14] was “inactive” throughout. Also, in test [15], the Potency result is “inactive”.

Turning to `C#CC1(O)CCCCC1`, the Potency result in test [1], in test [3], in test [4], in [5], in test [6] and in test [7] was “inactive” in each case. For the same compound, the Potency result in test [8], in test [9], in [10], in [11], in test [15] and in test [16] was “inactive” each time.

In the case of `Cc1cccc(Cc2cnc[nH]2)c1C`, the Potency entry in test [2], in test [12], in test [17], in [6], in [7] and in test [8] was “inactive” each time. Besides, the Potency result in test [9], in [10], in test [11], in [14] and in [16] was “inactive” throughout.

As to `O=C1C(Cl)=C(Cl)C(=O)C(Cl)=C1Cl`, the Potency is 15.5 µM (active) in [1]; “inactive and 19.5 µM (active)” in [4]; 12.3 µM (active) and 13.8 µM (active) in [6]; 17.4 µM (active) in test [7]; 38.9 µM (active) in test [8]; 54.8 µM (active) in test [9]. In addition, the Potency is 15.3 µM (active) in test [10]; 12.1 µM (active) and 30.6 µM (active) in test [11]. Moreover, the Potency entry in test [2], in test [18], in test [5] and in [14] was “inactive” throughout.

As for `O=S1OCC2C(CO1)C1(Cl)C(Cl)=C(Cl)C2(Cl)C1(Cl)Cl` (stereo not drawn), the Potency is 54.9 µM (active) in test [3]; 38.9 µM (active) in [6]; 55 µM (active) in [8]; 55 µM (active) in [9]; 54.5 µM (active) in test [10]; 43.3 µM (active) and 61.1 µM (active) in test [11]. Moreover, the Potency in test [14] was 38.9 µM (active) and 48.9 µM (active). Also, the Potency result in test [19] and in test [7] was “inactive” in each case.
